# In publication PMC7862700, “An all-to-all approach to the identification of sequence-specific readers for epigenetic DNA modifications on cytosine”:
# Assays:
# Test in all cases: DAPPL (digital affinity profiling via proximity ligation, sequencing); 10 mM Tris-HCl pH 7.5, 50 mM NaCl, 1 mM DTT, 4% glycerol, room temperature, 30 min; GST-TFs on glutathione beads, 16-mer random dsDNA library, 0.1% formaldehyde crosslink after washing; high values mean tight binding
# Settings in all cases: protein: recombinant; tags: N-terminal GST; dsDNA, one strand shown
# FEV = biological target: T1, FEV (Homo sapiens, UniProt Q99581 1-238)
# T1 sequence: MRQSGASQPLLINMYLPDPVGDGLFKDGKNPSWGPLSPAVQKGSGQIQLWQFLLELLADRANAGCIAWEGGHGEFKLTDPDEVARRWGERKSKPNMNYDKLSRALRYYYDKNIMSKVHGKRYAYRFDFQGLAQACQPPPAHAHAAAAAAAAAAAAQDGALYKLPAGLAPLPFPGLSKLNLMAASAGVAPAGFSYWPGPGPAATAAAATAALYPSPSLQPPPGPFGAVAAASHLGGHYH
# How it was run: (§1)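 Binding signal is given per hexamer as its read frequency for a factor divided by its frequency in the tag-only sample. GST-fused human transcription factors were expressed in yeast, captured on glutathione beads, barcoded with DNA and pooled with that sample, then incubated with 200 nmole of a 16-mer random double-stranded DNA library in Tris/NaCl/DTT/glycerol buffer for 30 min at room temperature. The pools were then washed, crosslinked, proximity-ligated, amplified by PCR and sequenced on an Illumina NextSeq500.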
# ETV5 = ETV5 (Homo sapiens, UniProt P41161 1-510)
# How it was run: as §1
# SPIC = biological target: T2, SPIC (Homo sapiens, UniProt Q8N5J4 1-248)
# T2 sequence: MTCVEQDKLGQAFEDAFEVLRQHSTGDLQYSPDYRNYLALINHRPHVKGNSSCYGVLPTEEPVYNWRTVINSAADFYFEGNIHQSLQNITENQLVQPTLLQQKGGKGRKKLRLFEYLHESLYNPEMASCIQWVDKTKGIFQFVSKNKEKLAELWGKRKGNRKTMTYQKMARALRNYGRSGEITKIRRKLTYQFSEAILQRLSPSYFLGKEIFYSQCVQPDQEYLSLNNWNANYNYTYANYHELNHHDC
# How it was run: as §1
# ELF4 = ELF4 (Homo sapiens, UniProt Q99607 1-663)
# How it was run: as §1
# ELK4 = biological target: T3, ELK4 (Homo sapiens, UniProt P28324-2 1-405)
# T3 sequence: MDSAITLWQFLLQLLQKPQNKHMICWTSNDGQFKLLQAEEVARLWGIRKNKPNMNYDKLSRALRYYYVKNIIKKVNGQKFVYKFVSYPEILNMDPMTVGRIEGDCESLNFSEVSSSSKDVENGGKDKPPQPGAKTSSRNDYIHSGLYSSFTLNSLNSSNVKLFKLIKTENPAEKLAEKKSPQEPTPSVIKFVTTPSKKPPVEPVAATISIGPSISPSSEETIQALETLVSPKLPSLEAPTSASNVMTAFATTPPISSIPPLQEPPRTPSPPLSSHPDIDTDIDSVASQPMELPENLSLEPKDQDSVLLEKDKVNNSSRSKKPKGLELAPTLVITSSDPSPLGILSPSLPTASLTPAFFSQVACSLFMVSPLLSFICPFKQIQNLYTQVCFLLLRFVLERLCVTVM
# How it was run: as §1
# ETV2 = biological target: T4, ETV2 (Homo sapiens, UniProt O00321 1-342)
# T4 sequence: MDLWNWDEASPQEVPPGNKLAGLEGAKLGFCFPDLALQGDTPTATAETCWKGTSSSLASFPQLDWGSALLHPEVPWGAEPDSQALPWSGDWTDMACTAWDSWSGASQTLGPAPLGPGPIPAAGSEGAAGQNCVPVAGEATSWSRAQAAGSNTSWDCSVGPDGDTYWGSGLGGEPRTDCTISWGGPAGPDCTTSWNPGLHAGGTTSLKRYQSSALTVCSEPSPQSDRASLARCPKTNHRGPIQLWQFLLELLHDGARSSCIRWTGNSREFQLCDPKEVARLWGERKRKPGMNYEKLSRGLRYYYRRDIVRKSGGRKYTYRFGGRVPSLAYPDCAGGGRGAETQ
# How it was run: as §1
# ELF3 = biological target: T5, ELF3 (Homo sapiens, UniProt P78545 1-371)
# T5 sequence: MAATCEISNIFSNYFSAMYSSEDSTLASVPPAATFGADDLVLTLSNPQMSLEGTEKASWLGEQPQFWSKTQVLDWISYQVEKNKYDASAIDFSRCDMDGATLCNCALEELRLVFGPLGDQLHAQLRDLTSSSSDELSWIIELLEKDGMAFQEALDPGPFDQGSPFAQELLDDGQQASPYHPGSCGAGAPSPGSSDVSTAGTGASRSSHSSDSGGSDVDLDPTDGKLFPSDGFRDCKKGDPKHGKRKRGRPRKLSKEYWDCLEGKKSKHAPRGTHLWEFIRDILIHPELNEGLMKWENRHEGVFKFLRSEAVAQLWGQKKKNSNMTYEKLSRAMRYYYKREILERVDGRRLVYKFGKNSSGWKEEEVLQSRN
# How it was run: as §1
# ETV1 = ETV1 (Homo sapiens, UniProt P50549 1-477)
# How it was run: as §1
# ERF = biological target: T6, ERF (Homo sapiens, UniProt P50548 1-548)
# T6 sequence: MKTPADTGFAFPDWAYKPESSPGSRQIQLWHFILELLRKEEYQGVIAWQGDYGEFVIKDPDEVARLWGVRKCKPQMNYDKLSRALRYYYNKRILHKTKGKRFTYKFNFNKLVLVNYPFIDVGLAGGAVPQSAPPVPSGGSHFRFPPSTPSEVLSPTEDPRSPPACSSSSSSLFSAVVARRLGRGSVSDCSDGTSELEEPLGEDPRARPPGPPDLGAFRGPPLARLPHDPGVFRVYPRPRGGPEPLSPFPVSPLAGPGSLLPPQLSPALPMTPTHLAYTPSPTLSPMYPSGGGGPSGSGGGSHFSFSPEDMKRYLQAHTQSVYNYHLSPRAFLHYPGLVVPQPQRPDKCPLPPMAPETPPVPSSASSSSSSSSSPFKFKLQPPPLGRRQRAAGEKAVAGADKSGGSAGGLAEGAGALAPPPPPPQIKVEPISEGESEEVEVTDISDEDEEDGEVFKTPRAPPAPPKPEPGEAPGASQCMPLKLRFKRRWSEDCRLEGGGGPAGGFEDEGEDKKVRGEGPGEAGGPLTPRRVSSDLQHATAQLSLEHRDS
# How it was run: as §1
# ETV3L = biological target: T7, ETV3L (Homo sapiens, UniProt Q6ZN32 1-361)
# T7 sequence: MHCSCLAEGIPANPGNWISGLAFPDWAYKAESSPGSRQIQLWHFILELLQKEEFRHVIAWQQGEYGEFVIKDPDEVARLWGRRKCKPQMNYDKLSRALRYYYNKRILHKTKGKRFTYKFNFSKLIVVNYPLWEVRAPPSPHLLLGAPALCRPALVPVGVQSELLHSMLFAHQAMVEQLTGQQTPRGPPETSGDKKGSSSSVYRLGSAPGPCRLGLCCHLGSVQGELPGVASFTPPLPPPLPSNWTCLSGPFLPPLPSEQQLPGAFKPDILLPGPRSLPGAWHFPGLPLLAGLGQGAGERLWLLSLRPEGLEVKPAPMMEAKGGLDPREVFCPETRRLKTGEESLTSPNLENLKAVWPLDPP
# How it was run: as §1
# ETS2 = biological target: T8, ETS2 (Homo sapiens, UniProt P15036 1-469)
# T8 sequence: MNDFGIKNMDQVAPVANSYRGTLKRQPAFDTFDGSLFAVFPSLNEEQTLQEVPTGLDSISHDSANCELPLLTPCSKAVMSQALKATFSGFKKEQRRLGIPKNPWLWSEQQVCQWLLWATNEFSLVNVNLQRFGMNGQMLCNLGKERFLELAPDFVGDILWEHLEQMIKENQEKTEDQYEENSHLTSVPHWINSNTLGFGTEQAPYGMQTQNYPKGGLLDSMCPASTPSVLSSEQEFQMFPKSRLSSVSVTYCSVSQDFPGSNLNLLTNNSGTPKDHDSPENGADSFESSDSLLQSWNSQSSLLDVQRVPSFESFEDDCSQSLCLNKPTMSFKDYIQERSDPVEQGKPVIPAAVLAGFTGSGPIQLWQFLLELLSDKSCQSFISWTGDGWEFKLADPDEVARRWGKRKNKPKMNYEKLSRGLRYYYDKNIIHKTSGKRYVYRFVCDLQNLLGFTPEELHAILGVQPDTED
# How it was run: as §1
# SPDEF = biological target: T9, SPDEF (Homo sapiens, UniProt O95238 1-335)
# T9 sequence: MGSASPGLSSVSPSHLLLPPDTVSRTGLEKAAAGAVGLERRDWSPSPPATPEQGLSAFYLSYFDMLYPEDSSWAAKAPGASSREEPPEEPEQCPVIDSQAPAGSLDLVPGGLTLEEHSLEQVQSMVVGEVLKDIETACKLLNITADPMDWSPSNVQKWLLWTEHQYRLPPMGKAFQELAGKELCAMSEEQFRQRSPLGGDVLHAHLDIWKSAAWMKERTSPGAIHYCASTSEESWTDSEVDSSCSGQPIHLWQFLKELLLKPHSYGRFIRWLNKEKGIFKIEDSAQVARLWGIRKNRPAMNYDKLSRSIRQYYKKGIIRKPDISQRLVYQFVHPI
# How it was run: as §1
# ETV7 = biological target: T10, ETV7 (Homo sapiens, UniProt Q9Y603 1-341)
# T10 sequence: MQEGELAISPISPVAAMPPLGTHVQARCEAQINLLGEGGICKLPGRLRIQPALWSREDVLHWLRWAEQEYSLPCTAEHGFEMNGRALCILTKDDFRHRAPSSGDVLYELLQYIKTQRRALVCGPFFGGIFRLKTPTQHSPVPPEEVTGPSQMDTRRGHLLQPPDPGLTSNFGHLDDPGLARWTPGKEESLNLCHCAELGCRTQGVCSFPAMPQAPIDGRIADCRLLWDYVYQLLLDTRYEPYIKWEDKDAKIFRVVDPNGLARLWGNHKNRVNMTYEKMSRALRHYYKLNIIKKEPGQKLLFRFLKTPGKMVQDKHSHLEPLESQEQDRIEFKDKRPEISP
# How it was run: as §1
# ELF5 = biological target: T11, ELF5 (Homo sapiens, UniProt Q9UKW6-2 1-255)
# T11 sequence: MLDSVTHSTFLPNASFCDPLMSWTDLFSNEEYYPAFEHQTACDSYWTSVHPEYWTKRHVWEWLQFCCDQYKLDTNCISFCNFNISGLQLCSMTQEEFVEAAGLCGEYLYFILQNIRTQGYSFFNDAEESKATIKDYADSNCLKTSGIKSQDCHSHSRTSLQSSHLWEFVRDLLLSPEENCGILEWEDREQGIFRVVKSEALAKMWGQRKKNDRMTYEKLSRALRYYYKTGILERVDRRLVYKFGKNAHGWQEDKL
# How it was run: as §1
# ETV3 = biological target: T12, ETV3 (Homo sapiens, UniProt P41162-2 1-143)
# T12 sequence: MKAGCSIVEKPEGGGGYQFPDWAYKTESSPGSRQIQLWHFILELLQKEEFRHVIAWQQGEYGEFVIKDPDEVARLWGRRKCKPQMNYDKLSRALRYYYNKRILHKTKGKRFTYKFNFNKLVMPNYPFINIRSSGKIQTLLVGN
# How it was run: as §1
# ETV6 = ETV6 (Homo sapiens, UniProt P41212 1-452)
# How it was run: as §1
# Sequence of ETV6 (P41212 whole entry): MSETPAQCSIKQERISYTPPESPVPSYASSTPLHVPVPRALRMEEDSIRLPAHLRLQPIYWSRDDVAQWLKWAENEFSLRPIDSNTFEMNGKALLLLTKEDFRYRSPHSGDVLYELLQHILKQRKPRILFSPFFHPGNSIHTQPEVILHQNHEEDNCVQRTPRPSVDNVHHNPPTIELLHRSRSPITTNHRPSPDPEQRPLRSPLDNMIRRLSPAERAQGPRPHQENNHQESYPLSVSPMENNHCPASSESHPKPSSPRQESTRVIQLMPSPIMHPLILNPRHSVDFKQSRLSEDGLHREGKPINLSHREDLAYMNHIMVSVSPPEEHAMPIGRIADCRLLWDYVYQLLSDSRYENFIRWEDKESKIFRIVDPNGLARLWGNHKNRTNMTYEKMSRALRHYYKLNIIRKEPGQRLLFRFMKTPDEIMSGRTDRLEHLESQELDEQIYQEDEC
# Sequence of ETV1 (P50549 whole entry): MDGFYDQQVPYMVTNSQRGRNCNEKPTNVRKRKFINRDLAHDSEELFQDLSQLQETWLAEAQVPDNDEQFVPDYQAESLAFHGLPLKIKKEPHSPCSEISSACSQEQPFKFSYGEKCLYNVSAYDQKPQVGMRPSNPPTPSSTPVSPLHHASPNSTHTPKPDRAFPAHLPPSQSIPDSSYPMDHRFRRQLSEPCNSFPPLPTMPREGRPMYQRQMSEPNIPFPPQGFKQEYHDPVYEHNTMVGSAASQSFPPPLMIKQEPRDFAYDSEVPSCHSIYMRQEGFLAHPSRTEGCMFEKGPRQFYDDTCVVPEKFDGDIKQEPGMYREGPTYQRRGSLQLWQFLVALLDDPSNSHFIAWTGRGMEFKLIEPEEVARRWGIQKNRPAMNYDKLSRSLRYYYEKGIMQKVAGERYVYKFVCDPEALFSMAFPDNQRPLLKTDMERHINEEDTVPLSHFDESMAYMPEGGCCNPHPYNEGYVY
# Sequence of ETV5 (P41161 whole entry): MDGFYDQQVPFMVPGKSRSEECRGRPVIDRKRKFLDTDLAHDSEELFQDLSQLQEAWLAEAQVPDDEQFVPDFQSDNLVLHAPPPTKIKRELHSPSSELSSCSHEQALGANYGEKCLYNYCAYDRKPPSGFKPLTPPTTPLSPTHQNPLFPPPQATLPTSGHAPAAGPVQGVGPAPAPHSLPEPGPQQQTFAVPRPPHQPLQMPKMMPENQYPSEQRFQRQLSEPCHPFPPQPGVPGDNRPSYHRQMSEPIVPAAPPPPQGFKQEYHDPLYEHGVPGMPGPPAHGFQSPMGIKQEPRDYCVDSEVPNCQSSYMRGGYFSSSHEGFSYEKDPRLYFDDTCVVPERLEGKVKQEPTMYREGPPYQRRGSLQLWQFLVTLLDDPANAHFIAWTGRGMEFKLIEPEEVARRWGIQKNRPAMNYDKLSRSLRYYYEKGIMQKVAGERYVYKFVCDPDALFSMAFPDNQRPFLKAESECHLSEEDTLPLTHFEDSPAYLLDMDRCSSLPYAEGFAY
# Sequence of ELF4 (Q99607 whole entry): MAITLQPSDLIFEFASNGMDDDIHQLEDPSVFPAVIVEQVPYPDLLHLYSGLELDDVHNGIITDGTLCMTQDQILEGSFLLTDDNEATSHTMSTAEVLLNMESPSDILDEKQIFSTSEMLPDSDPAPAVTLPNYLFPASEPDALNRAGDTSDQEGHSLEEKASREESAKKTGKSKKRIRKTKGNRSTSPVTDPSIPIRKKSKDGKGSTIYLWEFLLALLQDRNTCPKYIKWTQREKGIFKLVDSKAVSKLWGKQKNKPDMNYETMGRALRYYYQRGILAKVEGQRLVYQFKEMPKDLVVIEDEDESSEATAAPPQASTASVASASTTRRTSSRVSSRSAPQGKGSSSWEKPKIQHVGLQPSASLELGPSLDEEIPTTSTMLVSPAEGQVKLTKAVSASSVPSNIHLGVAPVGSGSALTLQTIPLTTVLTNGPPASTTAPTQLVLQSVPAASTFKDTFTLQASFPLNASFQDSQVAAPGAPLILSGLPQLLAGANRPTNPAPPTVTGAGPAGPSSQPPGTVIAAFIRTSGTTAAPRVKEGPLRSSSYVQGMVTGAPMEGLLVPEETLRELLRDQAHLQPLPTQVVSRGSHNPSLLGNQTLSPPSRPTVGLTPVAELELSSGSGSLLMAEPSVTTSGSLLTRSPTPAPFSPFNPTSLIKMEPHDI
sequence,measurement,setting,value
CGCCGC,binding signal,FEV,"1.24 fold enrichment (6-mer frequency, TF over GST control)"
same,binding signal,ETV5,"1.13 fold enrichment (6-mer frequency, TF over GST control)"
same,binding signal,SPIC,"1.22 fold enrichment (6-mer frequency, TF over GST control)"
same,binding signal,ELF4,"1.26 fold enrichment (6-mer frequency, TF over GST control)"
same,binding signal,ELK4,"1.05 fold enrichment (6-mer frequency, TF over GST control)"
same,binding signal,ETV2,"1.03 fold enrichment (6-mer frequency, TF over GST control)"
same,binding signal,ELF3,"1.26 fold enrichment (6-mer frequency, TF over GST control)"
same,binding signal,ETV1,"1.29 fold enrichment (6-mer frequency, TF over GST control)"
same,binding signal,ERF,"1.2 fold enrichment (6-mer frequency, TF over GST control)"
same,binding signal,ETV3L,"1.18 fold enrichment (6-mer frequency, TF over GST control)"
same,binding signal,ETS2,"1.2 fold enrichment (6-mer frequency, TF over GST control)"
same,binding signal,SPDEF,"1.08 fold enrichment (6-mer frequency, TF over GST control)"
same,binding signal,ETV7,"1.11 fold enrichment (6-mer frequency, TF over GST control)"
same,binding signal,ELF5,"1.08 fold enrichment (6-mer frequency, TF over GST control)"
same,binding signal,ETV3,"1.09 fold enrichment (6-mer frequency, TF over GST control)"
same,binding signal,ETV6,"1.21 fold enrichment (6-mer frequency, TF over GST control)"
